{"source": "PubChem BioAssay (NCATS)", "note": "Inconclusive results are not listed. Values without a mark were called inactive. Activity calls are given as the source filed them. The call rests on the fitted dose curve; in most records, active means well fitted inhibition curve with a large enough effect; inconclusive means small, poorly fitted or top-dose-only effect; inactive means flat fitted curve, though single readings scatter. On the % scale 0 is the no-effect control and ±100 the full control effect."}
{"system": "CRL-7250", "assay": "Cytotoxic Profiling of Annotated Libraries Using Quantitative High-Throughput Screening (AID 1296008); further: nearly all actives have a fitted effect of over 60% in size", "settings": "Five cell lines viability, CellTiter-Glo ATP luminescence, 48-72 h; max response: hits give low values", "summary_of_the_method": "(§1)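 Compounds were pin-transferred onto cells and incubated 48 or 72 hr at 37 degree Celsius, 95% humidity. CellTiter-Glo was added, plates sat 10 min at room temperature, then ATP-coupled luminescence was imaged as the viability read-out.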", "units": {"max response": "%"}}
{"smiles": "NC1CCN(c2cccc(Cl)n2)CC1", "max response": 0.115}
{"smiles": "Nc1cc(=O)[nH]c(N)n1", "outcome": "inactive"}
{"smiles": "CC(O)COc1ccccc1", "note": "(stereo not given)", "max response": 2.21}
{"smiles": "CC1CC(OC(=O)C(O)c2ccccc2)CC(C)(C)N1C", "note": "(stereo not given)", "max response": -13.8}
{"smiles": "O=C1O[C@H](CO)[C@@H](O)[C@H](O)[C@H]1O", "outcome": "inactive"}
{"smiles": "NC(CSCC(=O)O)C(=O)O", "note": "(stereo not given)", "outcome": "inactive"}
{"system": "HEK293", "assay": "Cytotoxic Profiling of Annotated Libraries Using Quantitative High-Throughput Screening (AID 1296008); further: nearly all actives have a fitted effect of over 60% in size", "settings": "Five cell lines viability, CellTiter-Glo ATP luminescence, 48-72 h; max response: hits give low values", "summary_of_the_method": "as §1", "units": {"max response": "%"}}
{"smiles": "Cc1ncc([N+](=O)[O-])n1CC(O)CCl", "note": "(stereo not given)", "outcome": "inactive"}
{"smiles": "C[C@@H]1CCN(C(=O)[C@H](CCCN=C(N)N)NS(=O)(=O)c2cccc3c2NC[C@H](C)C3)[C@@H](C(=O)O)C1", "outcome": "inactive"}
{"smiles": "C[C@H](NC(CCc1ccccc1)C(=O)O)C(=O)N1CCC[C@H]1C(=O)O", "note": "(stereo not given in full)", "max response": 3.49}
{"smiles": "Oc1ccc(C(O)CNCCCCCCNCC(O)c2ccc(O)c(O)c2)cc1O", "note": "(stereo not given)", "outcome": "inactive"}
{"smiles": "CCCCC(CC)COC(=O)c1ccccc1O", "note": "(stereo not given)", "outcome": "inactive"}
{"smiles": "N[C@H](C(=O)O)c1ccc(O)cc1", "outcome": "inactive"}
{"smiles": "NC(=O)NC(=O)Cc1ccccc1", "outcome": "inactive"}
{"smiles": "C#CCN(C)Cc1ccccc1", "max response": -27.7}
{"smiles": "NS(=O)(=O)c1cc2c(cc1C(F)(F)F)NC(Cc1ccccc1)NS2(=O)=O", "note": "(stereo not given)", "outcome": "inactive"}
{"smiles": "O=C1N=C(O)CN1/N=C/c1ccc(-c2ccc([N+](=O)[O-])cc2)o1", "max response": -11.3}
{"smiles": "CCCCCCCCCCCCCCCCCCOCC(O)CO", "note": "(stereo not given)", "outcome": "inactive"}
{"smiles": "NCCNCCNCCNCCN", "outcome": "inactive"}
{"smiles": "CN(C)CCCO[C@@H]1[C@H]2OC(C)(C)O[C@H]2O[C@@H]1C(O)CO", "note": "(stereo not given in full)", "outcome": "inactive"}
{"smiles": "OC[C@H]1O[C@@H](O[C@@H]2[C@@H](CO)O[C@](O)(CO)[C@H]2O)[C@H](O)[C@@H](O)[C@H]1O", "outcome": "inactive"}
{"smiles": "N[C@@H](CSSC[C@H](N)C(=O)O)C(=O)O", "outcome": "inactive"}
{"smiles": "CC1(C)CO[C@@H](CC(=O)O)CN1", "outcome": "inactive"}
{"smiles": "CC1=C(C/C=C(\\C)CCC[C@H](C)CCC[C@H](C)CCCC(C)C)C(=O)c2ccccc2C1=O", "outcome": "inactive"}
{"smiles": "COc1cc(C(=O)N2CCOCC2)cc(OC)c1OC", "max response": 1.96}
{"smiles": "CCCCC/C(C=O)=C\\c1ccccc1", "outcome": "inactive"}
{"smiles": "CC(=O)Nc1ccc(/C=N/NC(N)=S)cc1", "max response": 0.104}
{"smiles": "O=C1OC(OC(=O)c2cccnc2Nc2cccc(C(F)(F)F)c2)c2ccccc21", "note": "(stereo not given)", "outcome": "inactive"}
{"smiles": "O=C(O)CN1C(=O)c2cccc3cccc(c23)C1=O", "outcome": "inactive"}
{"smiles": "CN1[C@@H]2CC[C@H]1CC(OC(=O)C(O)c1ccccc1)C2", "note": "(stereo not given in full)", "max response": -8.16}
{"smiles": "O=C(Oc1ccccc1C(=O)O)c1ccccc1O", "outcome": "inactive"}
{"smiles": "CC(COc1ccccc1)NC(C)C(O)c1ccc(O)cc1", "note": "(stereo not given)", "outcome": "inactive"}
{"smiles": "CCN(CC)CCOC(=O)C1(C2CCCCC2)CCCCC1", "max response": -0.793}
{"smiles": "Cc1cc(O)cc2c1O[C@](C)(CCC[C@H](C)CCC[C@H](C)CCCC(C)C)CC2", "max response": 2.12}
{"smiles": "O=S(=O)(O)c1cc(I)c(O)c2ncccc12", "outcome": "inactive"}
{"smiles": "Cc1ncc(COP(=O)(O)O)c(C=O)c1O", "outcome": "inactive"}
{"smiles": "CO/N=C(\\C(=O)N[C@@H]1C(=O)N2C(C(=O)O)=C(CSc3nc(=O)c(O)nn3C)CS[C@H]12)c1csc(N)n1", "outcome": "inactive"}
{"smiles": "O=C(O)COc1nn(Cc2ccccc2)c2ccccc12", "outcome": "inactive"}
{"smiles": "CCCc1c(OCCCCc2nn[nH]n2)ccc(C(C)=O)c1O", "outcome": "inactive"}
{"smiles": "COc1ccc2cc1Oc1cc3c(cc1OC)CC[N+](C)(C)[C@H]3Cc1ccc(cc1)Oc1c(OC)c(OC)cc3c1[C@@H](C2)[N+](C)(C)CC3", "outcome": "inactive"}
{"smiles": "NC1CCN(c2cccc(Cl)n2)CC1", "max response": -9.08}
{"smiles": "Nc1cc(=O)[nH]c(N)n1", "max response": 4.25}
{"smiles": "CC(O)COc1ccccc1", "note": "(stereo not given)", "outcome": "inactive"}
{"smiles": "CC1CC(OC(=O)C(O)c2ccccc2)CC(C)(C)N1C", "note": "(stereo not given)", "outcome": "inactive"}
{"smiles": "O=C1O[C@H](CO)[C@@H](O)[C@H](O)[C@H]1O", "outcome": "inactive"}
{"smiles": "NC(CSCC(=O)O)C(=O)O", "note": "(stereo not given)", "outcome": "inactive"}
